# Reference: PubChem BioAssay (NCI)
# About 83,000 compounds went through this panel and 20% of them were active in at least one assay; those are over-represented in the sample as a whole.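 48-hour exposure, single concentration, 96-well plates; percent growth endpoint where 0 means no net growth. Active: below 10.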 Unmarked numbers belong to inactive results. Calls of active or inactive are those of the source.
# Columns and labels:
# Assay in all cases: NCI-60 one-dose screen, 48 h (100 = growth as untreated, 0 = no growth, -100 = all killed)
# Details in all cases: 10 µM unless noted
# [1] = system: SR leukemia
# [2] = system: RPMI-8226 leukemia
# [3] = system: OVCAR-8 ovarian
# [4] = system: OVCAR-5 ovarian
# [5] = system: OVCAR-4 ovarian
# [6] = system: SK-OV-3 ovarian
# [7] = system: IGROV1 ovarian
# [8] = system: OVCAR-3 ovarian
# [9] = system: HS 578T breast
# [10] = system: NCI/ADR-RES ovarian
# [11] = system: BT-549 breast
# [12] = system: MDA-MB-435 melanoma
# [13] = system: SW-620 colon
# [14] = system: MCF7 breast
# [15] = system: HCT-116 colon
# [16] = system: HCC-2998 colon
# [17] = system: KM12 colon
# [18] = system: T-47D breast
Structure (SMILES),growth [1],growth [2],growth [3] [%],growth [4] [%],growth [5] [%],growth [6],growth [7],growth [8],growth [9],growth [10],growth [11] [%],growth [12] [%],growth [13],growth [14],growth [15],growth [16] [%],growth [17] [%],growth [18]
NNc1ncnc2c1ncn2C1OC(CO)C(O)C1O (stereo not drawn),17.5%,51.8%,25.6,54.7,45,2.11% (active),66.7%,9.24% (active),53%,24.3%,42.3,56.4,21.4%,6.39% (active),4.61% (active),48.9,28.5,
NC(=O)NCCO,96.2%,101%,99.8,106,110,110%,105%,106%,94.2%,97.7%,101,101,103%,98.3%,109%,102,101,
Cc1nc(O)cc(=O)[nH]1,114%,114%,105,110,114,121%,106%,115%,91.4%,108%,,126,109%,101%,113%,110,110,113%
CCOc1ccccc1NC(=O)CCl,74.8%,88.8%,86.9,124,45.9,109%,-12% (active),95.4%,94.9%,106%,,83.9,98.4%,46.6%,75.8%,110,97.1,75.3%
COC1OC(C(O)C(O)CO)C(O)C(O)C1O (stereo not drawn),97.7%,93.3%,105,88.7,109,95.6%,103%,109%,109%,106%,91,105,105%,97.1%,90.5%,107,106,
C/C(=N\O)c1ccccn1,94.5%,102%,97.7,106,97.3,109%,110%,106%,95.5%,100%,,94.3,94%,99.9%,111%,109,93.8,
NC(=O)N1CCOCC1,89.8%,94.8%,103,108,103,103%,113%,103%,113%,113%,,116,112%,93%,106%,112,108,97.4%
S=C(Sc1ccc(Cl)cc1)Sc1ccc(Cl)cc1,-46.5% (active),-46.6% (active),22.1,60.1,10.1,109%,-49.8% (active),-64.7% (active),7.84% (active),5.64% (active),,19.6,-68% (active),24%,-68.4% (active),24.1,41,-1.08% (active)
CCN(C(C)=O)c1ccc([N+](=O)[O-])cc1,97%,93.9%,99.2,111,113,109%,107%,107%,99.8%,102%,117,116,98.2%,98.1%,109%,97.8,,
CCC(C)C1CCC(O)CC1 (stereo not drawn),93.7%,107%,100,108,99.4,109%,110%,108%,104%,,98.5,103,107%,100%,101%,107,,104%
CCNC(=O)Oc1ccc[nH]c1=O,76.4%,93.4%,25.9,102,98.3,103%,97.9%,112%,,102%,110,103,105%,91.5%,108%,106,104,86.1%
Nc1ncc([N+](=O)[O-])cn1,104%,98.6%,95.8,102,106,106%,109%,104%,101%,,111,113,104%,98.1%,106%,107,101,103%
CCN(CC)CCOC(=O)Nc1c(C(C)C)cccc1C(C)C,101%,105%,102,104,108,95.7%,100%,114%,,113%,117,102,118%,101%,101%,114,105,103%
O=C(O)c1ccccc1Cc1ccc2c(c1)CCCC2,106%,108%,105,104,111,111%,99.5%,111%,,115%,106,115,99.5%,91.7%,104%,115,113,113%
Cc1ccc(C2CCCCC2)cc1Br,91.4%,100%,98.4,94.3,119,96.5%,101%,104%,96.4%,97.7%,,100,99.1%,96.9%,105%,105,94.3,
CC(C)=CCC[C@@H](C)[C@H]1CC[C@@]2(C)C3=C(CC[C@]12C)[C@@]1(C)CC[C@H](O)C(C)(C)[C@@H]1CC3,93.4%,102%,102,107,105,108%,115%,122%,,110%,109,101,99.9%,97.3%,108%,101,109,92.8%
Oc1cccc(CNC2CCCCC2)c1,102%,104%,110,108,126,109%,108%,119%,,110%,112,105,116%,91.3%,103%,102,107,113%
C/C(O)=C(/C=N/C(=S)Nc1ccccc1)C(=O)Nc1ccccc1C,91.7%,103%,96.3,117,83,101%,105%,105%,94.8%,,107,111,106%,94.9%,109%,109,100,79.6%
CCOC(=O)CSCCC#N,94.2%,106%,96.8,85,105,92.5%,107%,111%,107%,,87.2,106,100%,93.6%,95.2%,104,,83.4%
